From PubChem BioAssay AID588579 (National Center for Advancing Translational Sciences (NCATS), 2011)
“And” between values parts separate entries of the source, which are not always exact repeats. Equal values may be shown once. Screen size: about 400,000 compounds; about 2,200 (0.55%) were called active. Roughly 1% stayed inconclusive and do not appear here. The call rests on the fitted dose curve; in most records, active means well fitted inhibition curve with a large enough effect; inconclusive means small, poorly fitted or top-dose-only effect, or another doubt; inactive means no such curve, though single readings can be large or run the other way. This excerpt belongs to a sample that is enriched for actives. Where a structure was tested more than once in an assay, its records may differ in their call.
On the % scale 0 is the no-effect control and ±100 the full control effect; potency means the concentration at half of the fitted maximal effect.

These compounds were tested against DNA polymerase kappa (Homo sapiens) (UniProt Q9UBT6) (assay: qHTS for Inhibitors of Polymerase Kappa). Details: purified Pol kappa, fluorescent DNA synthesis assay, 10 min; series mostly up to 60.1 µM; activity, negative = inhibition: at the top concentration.
DNA polymerase kappa (Homo sapiens), sequence (Q9UBT6 whole entry, looked up): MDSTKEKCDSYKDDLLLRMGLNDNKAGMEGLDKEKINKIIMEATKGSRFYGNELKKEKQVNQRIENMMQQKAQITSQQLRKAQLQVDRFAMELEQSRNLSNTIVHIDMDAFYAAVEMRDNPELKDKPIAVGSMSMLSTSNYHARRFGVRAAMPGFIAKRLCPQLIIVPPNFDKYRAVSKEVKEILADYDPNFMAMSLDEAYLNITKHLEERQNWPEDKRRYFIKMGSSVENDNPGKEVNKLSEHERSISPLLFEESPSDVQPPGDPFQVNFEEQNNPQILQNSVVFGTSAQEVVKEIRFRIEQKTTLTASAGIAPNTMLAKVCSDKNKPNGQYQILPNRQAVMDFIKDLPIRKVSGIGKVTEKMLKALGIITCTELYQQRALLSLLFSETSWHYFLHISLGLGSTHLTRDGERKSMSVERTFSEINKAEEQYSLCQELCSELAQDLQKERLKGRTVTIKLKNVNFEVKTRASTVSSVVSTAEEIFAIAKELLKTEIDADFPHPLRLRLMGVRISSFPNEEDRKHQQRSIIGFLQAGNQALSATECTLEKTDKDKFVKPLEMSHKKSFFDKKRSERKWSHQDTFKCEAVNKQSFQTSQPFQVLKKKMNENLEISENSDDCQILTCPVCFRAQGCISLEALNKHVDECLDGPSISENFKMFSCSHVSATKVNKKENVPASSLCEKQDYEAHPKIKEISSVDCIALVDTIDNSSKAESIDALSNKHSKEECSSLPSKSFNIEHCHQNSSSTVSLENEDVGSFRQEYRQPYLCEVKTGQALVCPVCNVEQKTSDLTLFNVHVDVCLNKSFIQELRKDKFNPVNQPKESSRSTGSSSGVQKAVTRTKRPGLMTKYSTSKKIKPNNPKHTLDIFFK
Procedure: The processing and repair of DNA interstrand crosslinks (ICL) in eukaryotic cells are extremely complex, potentially involving multiple DNA repair and damage tolerance pathways, including homologous recombination, nucleotide excision repair, translesion synthesis (TLS), and cell cycle checkpoints.
To that end, in a collaboration between the Oregon Health & Science University and the NIH Chemical Genomics Center a 1536-well high-throughput screen was developed. This fluorescent screen was assayed against the NIH Molecular Libraries Small Molecule Repository (MLSMR) to discover inhibitors of Pol Kappa.
NIH Chemical Genomics Center [NCGC]
NIH Molecular Libraries Probe Centers Network [MLPCN]
Assay Submitter (PI): Stephen Lloyd, Oregon Health & Science University
Three microliters of reagents (buffer in column 3 and 4 as negative control and 10 nM Pol kappa in columns 1, 2, and 5-48) were dispensed into a 1536-well black solid-bottom plate. Compounds (23 nL) were transferred via Kalypsys pin tool equipped with 1536-pin array. The plates were then incubated for 15 min at room temperature, and 1 uL substrate (50 nM final concentration) were then added to start the reaction and kinetically read twice at 0 min and 10 min on the Viewlux reader
With `O=C1CC(=O)N(Cc2ccccc2)C(=O)N1CCCCCCN1C(=O)CC(=O)N(Cc2ccccc2)C1=O` the Potency was 22.4 µM (active).
With `C[C@@]12CCC3C(CC[C@@H]4CC(O)CC[C@@]34C)C1CCC2O` (some centres not stated) the “activity, negative = inhibition” value was 2.74% (inactive).
With `N[C@H](Cc1o[nH]c(=O)c1Cl)C(=O)O` the activity, negative = inhibition was -6.05% [at 19.4 µM] (inactive).
With `CCN1C[C@]2(C)CC[C@H](O)[C@@]34[C@@H]5CC6[C@@H](OC)C[C@@](O)([C@@H]5[C@@H]6O)[C@H](C[C@@H]23)[C@H]14` the “activity, negative = inhibition” value was -3.02% [at 12 µM] (inactive).
In the case of `c1ccc(CN2CC[C@@]3(CCCNC3)C2)cc1`, the “activity, negative = inhibition” value is reported as -4.77% (inactive).
`CC(C)(C)c1ccc(CN2C(=O)CN=C(c3ccccc3)c3ccccc32)cc1` was tested, and the “activity, negative = inhibition” value was -14.9% [at 107 µM] (inactive).
In the case of `CN=C(NC#N)NCCSCc1nc[nH]c1C`, the Potency is reported as “inactive and 28.2 µM (active)”.
`NC[C@H](O)c1ccc(O)cc1` was tested, and the “activity, negative = inhibition” value was -4.18% [at 12 µM] (inactive).
`Cc1cc(/C=C2/C(=O)NC(=O)N(Cc3ccco3)C2=O)c(C)n1-c1ccc(C(=O)O)cc1` was tested, and the Potency was 50.1 µM (active).
For `CN1CCN(C(=O)O[C@@H]2c3nccnc3C(=O)N2c2ccc(Cl)cn2)CC1`, the “activity, negative = inhibition” value was -8.72% [at 19.4 µM] (inactive).
In the case of `CCCN(C/C=C/I)C1CCc2ccc(O)cc2C1` (configuration not stated), the “activity, negative = inhibition” value is reported as -4.88% [at 19.4 µM] (inactive).
In the case of `CCCCCCCCc1[se]c2ccccc2c1Br`, the “activity, negative = inhibition” value is reported as -2.11% (inactive).
In the case of `CC[C@@H]1CN2CC[C@@H]1C[C@H]2[C@H](O)c1ccnc2ccc(OC)cc12`, the “activity, negative = inhibition” value is reported as -10.2% [at 19.4 µM] (inactive).
With `c1ccc2sc(SNC3CCCCC3)nc2c1` the “activity, negative = inhibition” value was -5.44% (inactive).
With `CN[C@@H]1C[C@H]2O[C@@](C)([C@@H]1OC)n1c3ccccc3c3c4c(c5c6ccccc6n2c5c31)C(=O)NC4` the Potency was “inactive”.
For `Cc1c(C(=O)O)cccc1-n1c(C)cc(/C=C2\C(=O)NC(=O)N(c3ccc4c(c3)OCO4)C2=O)c1C`, the Potency was 44.7 µM (active).
With `CC(C)(O)c1[se]c2ccccc2c1I` the “activity, negative = inhibition” value was -19.7% [at 107 µM] (inactive).
With `CC(CCC(=O)O)C1CCC2C3C(O)C[C@@H]4CC(O)CC[C@@]4(C)C3CC[C@@]12C` (some centres not stated) the “activity, negative = inhibition” value was -1.37% (inactive).
`CN(C)C1C(=O)C(C(N)=O)=C(O)[C@@]2(O)C(=O)C3=C(O)c4c(O)cccc4[C@@](C)(O)C3C[C@@H]12` (some centres not stated) was tested, and the “activity, negative = inhibition” value was -12% [at 19.4 µM] (inactive).
`O=C1CCc2cccc3c2N1CC3` was tested, and the “activity, negative = inhibition” value was -11.9% [at 12 µM] (inactive).
In the case of `CO[C@@H]1C[C@@H](C[C@H]2CC[C@H](C)[C@@H]([C@@H](C)C(=O)O)O2)O[C@]2(O[C@](C)([C@H]3CC[C@@](C)(C4OC([C@H]5O[C@@](O)(CO)[C@H](C)C[C@@H]5C)C[C@@H]4C)O3)C[C@H]2C)[C@@H]1C` (some centres not stated), the “activity, negative = inhibition” value is reported as 0.283% [at 19.4 µM] (inactive).
`COc1cccc(N2C(=O)NC(=O)/C(=C\c3ccc([N+](=O)[O-])s3)C2=O)c1` was tested, and the Potency was 25.1 µM (active).
